Among all 280,000 compounds or so, about 100 (0.036%) were called active. About 11% were inconclusive and are not listed. The sample holds actives, similar compounds and a random draw of the others, so the mix is not that of the screen. Calls follow the shape of the dose curve; as a rule, active = well fitted inhibition curve with a large enough effect in the signal ratio, with a control signal flat (not every such curve was filed as active); inconclusive = small, poorly fitted or top-dose-only effect, or effect the other way, or a change in a side signal; inactive = no such curve, though single readings can be large or run the other way; the % refers to the signal ratio.
biological target: Muscleblind-like protein 1 (Homo sapiens) (UniProt Q9NR56); test: qHTS Assay for Inhibitors of MBNL1-poly(CUG) RNA binding; details: TR-FRET MBNL1-His/biotin-(CUG)12 binding, 665/545 ratio; series mostly up to 57.5 µM
From the text: NIH Chemical Genomics Center [NCGC] NIH Molecular Libraries Probe Production Centers Network [MLPCN] MLPCN Grant: R03 MH087421-01 Assay Submitter (PI): Charles Thornton NCGC Assay Overview: Expanded CTG repeats in the 3' untranslated region of the DM protein kinase (DMPK) gene causes type I myotonic dystrophy (DM1). DM1 is a multi-systemic disease with a prevalence of 1/7000. Clinical features include myotonia, progressive muscle weakness and wasting, cardiac arrhythmia, insulin resistance, hypersomnolence, cataracts, and other symptoms. The pathogenic effect of expanded CTG repeats stems from deleterious effects of the mutant transcript. CUGexp mRNA accumulates in nuclear foci and sequesters proteins of the muscleblind family, of which MBNL1 is the most common family member in skeletal muscles. The binding interaction between MBNL1 and CUGexp tracts leads to deregulation of alternative splicing and is therefore a key molecular step in the pathogenesis of DM1. To target this binding interaction, we optimized a protein-RNA binding assay in 1536-well format for identification of small molecule inhibitors of biotinylated (CUG)12 and his-tagged MBNL1 binding. Protein-RNA complex of MBNL1-His and Biotin-(CUG)12 captures the detection reagents terbium-labeled anti-His antibody and streptavidin conjugated XL665. This brings the terbium label within close proximity to XL665 to allow time-resolved fluorescence resonance energy transfer (TR-FRET). Inhibitors of MBNL1-(CUG)12 binding will disrupt TR-FRET.
NCGC Assay Protocol Summary: This is a TR-FRET binding assay with MBNL1-His and Biotin-(CUG)12 RNA. The assay uses a ratiometric measurement. In the presence of MBNL1-(CUG)12 complex, the excitation energy is transferred to the XL665 acceptor label, causing emission at 665nm, while the 545nm donor signal […]. Data were normalized to the controls for basal activity (buffer only) and 100% activity (with MBNL1-(CUG)12). […] The final titration was 92 nM to 58 uM. (3) Add 1 ul of terbium labeled anti-His antibody (0.055 ng/ul final concentration) (4) Add 1 ul of streptavidin-XL665 (5 nM final concentration) (5) Incubate 60 min at room temperature (6) Detect the assay plate in a EnVision plate reader (PerkinElmer) with Ex=340 nm, Em1=665 nm and Em2=545 nm. Keywords: mytonic dystrophy type I, DM1, muscleblind like 1, MBNL1, CUG expansion, protein-RNA binding inhibitor, high throughput screening, MLSMR, MLSCN, NIH Roadmap, qHTS and NCGC

Chain of Muscleblind-like protein 1 (Homo sapiens) (Q9NR56 whole entry, looked up): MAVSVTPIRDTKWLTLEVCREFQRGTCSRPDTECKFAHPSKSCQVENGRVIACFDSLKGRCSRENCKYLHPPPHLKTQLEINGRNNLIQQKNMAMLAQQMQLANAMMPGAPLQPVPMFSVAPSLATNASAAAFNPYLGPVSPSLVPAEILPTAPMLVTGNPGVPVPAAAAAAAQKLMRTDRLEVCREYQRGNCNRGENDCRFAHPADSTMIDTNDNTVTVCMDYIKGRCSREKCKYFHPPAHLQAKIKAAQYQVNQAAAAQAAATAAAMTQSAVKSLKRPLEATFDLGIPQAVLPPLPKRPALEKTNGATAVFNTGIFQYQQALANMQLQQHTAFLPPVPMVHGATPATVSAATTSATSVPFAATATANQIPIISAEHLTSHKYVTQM

Activity change, negative = inhibition, inactive:
Cc1ccc2nc(SCC(=O)NC3CCCC3)[nH]c2c1
COc1cccc(CNC(=O)Cn2c(=O)oc3cc(S(=O)(=O)N4CCCCC4)ccc32)c1
O=C1CCN(Cc2ccccc2)CCN1[C@H](CSc1ccccc1)c1ccccc1
CC1(C(=O)NNC(=S)NCC2CCCO2)CC1(Cl)Cl (stereo not given)
COc1cc(CCC(=O)N2CCN(c3ccccc3Cl)CC2)cc(OC)c1OC
Cc1cc2oc(=O)cc(CN(C)Cc3ccc(OC(F)F)cc3)c2cc1Cl
O=[N+]([O-])c1ccc(O)c(/C=N/Nc2ccccc2[N+](=O)[O-])c1
Cc1cc(C)c(NC(=O)CN2CCCCCC2)c(C)c1
COc1cnc(-c2ccccn2)nc1Oc1ccc(C(C)(C)C)cc1
O=C(c1ccco1)N1CCN(Cc2cccc(C(F)(F)F)c2)CC1
CN(CC1CCCO1)S(=O)(=O)c1ccc(C(=O)Nc2ccc(F)cc2)cc1 (stereo not given)
Cc1ccc(OCC(=O)Nc2ccc(N3CCN(C(=O)c4ccco4)CC3)cc2)c(C)c1
CCOCCCn1c(SCC(=O)Nc2cc(OC)ccc2OC)nc2ccccc2c1=O
Cc1ccc2sc(N(CCN(C)C)C(=O)/C=C/c3cccs3)nc2c1C
CC(=O)c1cccc(NC(=O)CN2C(=O)c3cccnc3Oc3ccc(Cl)cc32)c1
Cc1ccc(C)c(NC(=O)c2cc(-c3cc(C)cc(C)c3O)n[nH]2)c1
CN(C(=O)CN1C(=O)/C(=C/c2ccc(Cl)cc2)SC1=S)C1CCS(=O)(=O)C1 (stereo not given)
COc1ccc2c(C)c(CCC(=O)NC3CC3)c(=O)oc2c1C
CCCCc1nc2cc(C(=O)N3CCCCC3CCO)ccc2o1 (stereo not given)
Cc1cnc(C)c(N2CCN(C(=O)C3CCC(=O)N(CCc4cccc(F)c4)C3)CC2)n1 (stereo not given)
CN(CC1CCCN(CCc2cccc(C(F)(F)F)c2)C1)C(=O)c1ccc2nc[nH]c2c1 (stereo not given)
COc1ccc(N2CCN(C(=O)[C@@H](NC(=O)c3cc(OC)cc(OC)c3)C(C)C)CC2)cc1
CC(=O)N1CCN(c2ccccc2NC(=S)NC(=O)c2cc3ccccc3o2)CC1
CCCCn1c(-c2cccc(C)c2)nc2cc3[nH]c(=O)c(C(C)C)nc3cc21
Cc1ccc(-c2csc(NC3OC(=O)c4ccccc43)n2)cc1 (stereo not given)
CC(=O)N1c2ccc(S(=O)(=O)NCCC(=O)N(C)C3CCCCC3)cc2CC1C (stereo not given)
COc1cc(C(=O)NCC2(c3ccccc3)CCCC2)ccc1OC(C)C
CC(=O)c1cc2c(cc1NC(=O)Cn1nc(-c3ccc(F)cc3)ccc1=O)OCO2
CC1CCN(C(=S)NC(=O)c2ccccc2Br)CC1
COc1cc(Nc2nc3ccc(Cl)cc3n3cnnc23)cc(OC)c1OC
C=CCSc1nc2c(c(=O)[nH]c(=O)n2C)n1Cc1ccccc1
COc1ccc(C(=O)c2c(C)c(CCC#N)n3ccccc23)c(OC)c1
COc1ccc(NC(=O)c2sc3nc(C)nc(N4CCN(c5ccccn5)CC4)c3c2C)c(OC)c1
O=C(Nc1ccc(S(=O)(=O)N2CCCCCC2)cc1)c1c(F)cccc1F
CCOCCCNc1nc(-c2ccccc2)nc2ccccc12
Cc1sc2ncn(CC(=O)NCCCC(=O)N3CCN(c4ccccc4F)CC3)c(=O)c2c1C
CC(C)CN(Cc1c(O)ccc2c(=O)c(-c3ccccc3)coc12)CC(C)C
CCCCC(=O)Nc1ccccc1N1CCN(c2ccc(F)cc2)CC1
CCOc1ccc(N(CC(=O)NCCc2ccc(F)cc2)S(=O)(=O)c2ccccc2)cc1
Cc1ccccc1NC(=S)NC(=O)Cc1ccc(Cl)cc1

From PubChem BioAssay AID2675 (National Center for Advancing Translational Sciences (NCATS), 2010)
